The OligoGym collection

Molecular target: SLC10A7
Assay: pooled miR-30 sensor sort-seq; sequence = guide strand
Details: shRNA
Further: reference of the scale not given here.

Sequence | sensor-assay potency score (higher = more potent)
TTTAGCTCCAGCGATCGCCAGC | -1.45
ATCATGAGGAGTACACTGCTGC | -0.556
ATGAGGAGTACACTGCTGCTGA | -0.89
TAAACTATGTTTACTTACCAAA | -1.05
TTCTGCCTTGATACCATCCAAG | -1.16
TACATCATTATAAACTCTGTAA | -0.408
TATAGATACAACATTTACTTGC | 0.105
TATCTTCGGACAATCTGTCCAA | -0.198

Molecular target: SLC12A1
Assay: as above
Details: shRNA

Sequence | sensor-assay potency score (higher = more potent)
TTGAATATTTTGTAGACTCAAC | -1.22
TTGATGACAAACATGACTGCAC | 0.915
TTGCTCGTGAATCTCAAGCAGG | -0.686
TTGTAGACTCAACTACTTCTTA | -0.589
TTCCAATGCTAGTCTCTCCTGT | 0.793
TTTCTTGTTTATCAACAGCAGT | -1.1
TTTGTGAGGATTTCCAACCAAG | -0.956
TATGACACTAACTTGAAAGCGA | 0.571
TATCTTTGATAGTCGCTTCCAA | 0.0928
TTTCTTATATCCAATCACCAGA | -0.816
TTGAGTGCTGGCTTCCACCAGT | -0.0176
TTGTGTGAGAATCATAAGCGTG | -0.782

Molecular target: SLC12A6
Assay: as above
Details: shRNA

Sequence | sensor-assay potency score (higher = more potent)
TACTGTTGTCTTCTAATTGGGC | -0.548
TATTGAGATAAGCATTTCGAGC | -1.39
TAGCTTGTAGCAGCCTCGGTGC | -1.11
TGTACTTGTAGATCATACCAGC | -0.605
TAAGTCTTCATCTAGTTTCAGT | -0.702
TTGTCTCTGAGAACAACCCCTT | -0.146
TTTTTGAAGAAGTAGAGGCTGC | 0.521
TTCTTTAGTAAGATGAAGCTGT | 0.156
TTGTTAACTATAACCTCGTTGA | -0.0795
TTTTAGTGTGTGGAGGTCCTTC | -0.634
TTACTCGGGAACTAGATCGAGA | -0.428
TATCAAAATATTCATCTCCTTC | -0.342

Molecular target: SLC13A5
Assay: as above
Details: shRNA

Sequence | sensor-assay potency score (higher = more potent)
TATGACTCCTGTTTTCACCATG | -1.13
TACTGGACACACACCTGCCTGG | -0.809
TTGCTGTCAGGAAACAACTCGT | -0.663
TTGTCTCTCATGTCTGTCTCTT | -0.189
TTTAATGAGAGCAAGAGCTGGA | 0.762
TTTAAAATTGAATCTCATGTAA | -0.532
TTGACAGCCAAAAACACACAGA | -0.786
TTTCTTGCTCTCTAGCCCGCAG | -0.697
